Measured values: PubChem BioAssay (NCI)
About 79,000 compounds went through this panel and 15% of them were active in at least one assay; those are over-represented in the sample as a whole. The source made the active and inactive calls. Rule as the data show it: active = growth inhibition above about 70%; inactive = the rest.

Experiments:
[1] = NCI Yeast Anticancer Drug Screen. Data for the rad52 strain (AID 147);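 also: 0% = growth of vehicle-treated control cultures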; conditions: S. cerevisiae rad52 mutant growth inhibition, active compounds read high
Procedure, shortened: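 Yeast strain carrying a DNA damage repair alteration was exposed to test compounds. Growth inhibition was measured relative to vehicle-treated controls.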

[2] = NCI Yeast Anticancer Drug Screen. Data for the wt1 strain (AID 149);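 also: 0% = growth of vehicle-treated wt1 cultures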; conditions: S. cerevisiae wt1 strain (SPY 50644) growth inhibition, active compounds read high
Procedure, shortened: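 The wt1 strain was treated with compounds, and growth was compared with vehicle-treated cultures to give inhibition.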

[3] = NCI Yeast Anticancer Drug Screen. Data for the rad50EPP+ strain (AID 151);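 also: 0% = growth of vehicle-treated control cultures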; conditions: S. cerevisiae rad50 mutant strain, active compounds read high
Procedure, shortened: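 Yeast strain carrying rad50 alteration (rad50EPP+) exposed to compounds; growth inhibition measured relative to vehicle-treated controls.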

[4] = NCI Yeast Anticancer Drug Screen. Data for the mgt1 strain (AID 153); conditions: S. cerevisiae mgt1 mutant growth inhibition, active compounds read high
Procedure, shortened: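 Yeast mgt1 strain (DNA repair/cell-cycle alteration panel) exposed to compounds; growth inhibition measured relative to vehicle-treated controls.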

[5] = NCI Yeast Anticancer Drug Screen. Data for the mec2-1 strain (AID 157); conditions: S. cerevisiae mec2-1 strain, active compounds read high
Procedure, shortened: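 mec2-1 yeast strain, carrying an alteration in DNA damage repair or cell cycle control, was exposed to compounds; growth inhibition was measured relative to vehicle-treated controls.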

[6] = NCI Yeast Anticancer Drug Screen. Data for the rad14 strain (AID 159);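 also: 0% = growth of vehicle-treated control cultures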; conditions: S. cerevisiae rad14 strain growth inhibition, active compounds read high
Procedure, shortened: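 Readout: yeast growth inhibition, referenced to vehicle-only cultures. Strain bears a defined alteration in DNA damage repair.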

[7] = NCI Yeast Anticancer Drug Screen. Data for the sgs1 mgt1 strain (AID 161);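 also: 0% = growth of cultures given vehicle only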; conditions: S. cerevisiae sgs1 mgt1 strain, active compounds read high
Procedure, shortened: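 Compounds are added to genetically altered yeast, and growth is compared with cultures given vehicle alone to give percent inhibition.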

[8] = NCI Yeast Anticancer Drug Screen. Data for the CLN2oe strain (AID 163);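 also: 0% = growth of vehicle-only control cultures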; conditions: S. cerevisiae CLN2oe strain, active compounds read high
Procedure, shortened: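 Yeast cells carrying a defined cell-cycle control alteration were exposed to test compounds. Growth inhibition was scored against vehicle-treated control cultures.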

[9] = NCI Yeast Anticancer Drug Screen. Data for the cln2 rad14 strain (AID 165);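 also: 0% = growth equal to vehicle treated cultures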; conditions: S. cerevisiae cln2 rad14 strain, active compounds read high
Procedure, shortened: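 Yeast carrying cln2 and rad14 alterations (cell cycle control and DNA damage repair) were exposed to compounds. Growth inhibition was measured against vehicle-treated controls.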

[10] = NCI Yeast Anticancer Drug Screen. Data for the bub3 strain (AID 167); conditions: S. cerevisiae bub3 mutant strain, active compounds read high
Procedure, shortened: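 Part of a panel of yeast mutants defective in DNA damage repair or cell cycle regulation. Each strain is grown with compound, and inhibition is calculated relative to solvent-treated cultures.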

[11] = NCI Yeast Anticancer Drug Screen. Data for the wt2 strain (AID 169);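 also: 0% = growth of vehicle-treated yeast cultures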; conditions: S. cerevisiae wt2 strain growth inhibition, active compounds read high
Procedure, shortened: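 Yeast cells were exposed to test compounds, and growth inhibition was measured relative to vehicle-treated controls.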

[12] = NCI Yeast Anticancer Drug Screen. Data for the mlh1 strain (AID 171);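 also: 0% = growth of vehicle-treated control cultures of the same strain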; conditions: S. cerevisiae mlh1 strain growth inhibition, active compounds read high
Procedure, shortened: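 Yeast carrying a defined genetic alteration in DNA damage repair or cell cycle control were exposed to test compounds. Growth inhibition was measured relative to vehicle-treated controls.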

[13] = NCI Yeast Anticancer Drug Screen. Data for the sgs1 strain (AID 173);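 also: 0% = growth of vehicle-only control cultures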; conditions: S. cerevisiae sgs1 mutant, active compounds read high
Procedure, shortened: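 Yeast mutant strains carrying defined defects in DNA damage repair or cell cycle control were exposed to test compounds. Growth inhibition was scored against vehicle-treated controls.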

[14] = NCI Yeast Anticancer Drug Screen. Data for the mlh1 rad18 strain (AID 175); conditions: S. cerevisiae mlh1 rad18 strain growth inhibition, active compounds read high
Procedure, shortened: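 Growth inhibition of the yeast strain was measured after compound exposure and expressed relative to vehicle-treated controls. The strain carries defined defects in DNA damage repair.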

[15] = NCI Yeast Anticancer Drug Screen. Data for the rad18 strain (AID 177); conditions: S. cerevisiae rad18 mutant growth inhibition, active compounds read high
Procedure, shortened: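 Yeast carrying a defined DNA damage repair alteration were exposed to compounds. Growth inhibition was expressed relative to vehicle-treated controls.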

[16] = NCI Yeast Anticancer Drug Screen. Data for the rad50 strain (AID 155);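 also: 0% = growth of vehicle-only cultures of the same strain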; conditions: S. cerevisiae rad50 strain growth inhibition, active compounds read high
Procedure, shortened: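 Cells are treated with compound, grown, and their growth is then scored against vehicle-only cultures of the same repair-deficient yeast strain.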

[17] = at 5.0 µM (retest, dose inferred, filed as 0.5)
[18] = at 50.0 µM (retest, dose inferred, filed as 5.0)

Measured: growth inhibition

OCC(Cn1cncn1)(c1ccc(F)cc1F)n1cncn1 (stereo not drawn)
inactive: [1]; at 1.2 µM 35% | [1]; at 3.7 µM 57% | [1]; at 11.0 µM 63% | [1]; at 33.0 µM 66% | [1]; at 100.0 µM 65% | [2]; at 1.2 µM 13% | [2]; at 3.7 µM 40% | [2]; at 11.0 µM 45% | [2]; at 33.0 µM 43% | [2]; at 100.0 µM 42% | [3]; at 1.2 µM 2% | [3]; at 3.7 µM 28% | [4]; at 1.2 µM 33% | [4]; at 3.7 µM 62% | [4]; at 11.0 µM 65% | [4]; at 33.0 µM 66% | [4]; at 100.0 µM 65% | [5]; at 1.2 µM 27% | [5]; at 3.7 µM 45% | [5]; [17] 41% | [5]; at 11.0 µM 53% | [5]; at 33.0 µM 53% | [5]; [18] 61% | [5]; at 50.0 µM 44.2% | [5]; at 100.0 µM 52% | [6]; at 1.2 µM 57% | [7]; [17] 67% | [7]; at 50.0 µM 68.2% | [8]; at 1.2 µM 29% | [8]; at 3.7 µM 51% | [8]; at 11.0 µM 62% | [8]; at 33.0 µM 65% | [8]; at 100.0 µM 68% | [9]; [17] 22% | [9]; at 50.0 µM 63% | [10]; at 1.2 µM 27% | [10]; at 3.7 µM 54% | [10]; [17] 14% | [10]; at 11.0 µM 69% | [10]; at 33.0 µM 69% | [10]; at 100.0 µM 66% | [11]; at 1.2 µM 31% | [11]; at 3.7 µM 57% | [11]; at 11.0 µM 64% | [11]; at 33.0 µM 61% | [11]; at 100.0 µM 57% | [12]; at 1.2 µM 22% | [12]; at 3.7 µM 47% | [12]; at 11.0 µM 53% | [12]; at 33.0 µM 53% | [12]; at 100.0 µM 50% | [13]; at 1.2 µM 48% | [13]; at 3.7 µM 67% | [14]; [17] 31% | [14]; at 50.0 µM 57.5% | [15]; at 1.2 µM 41% | [15]; at 3.7 µM 60% | [15]; at 11.0 µM 67% | [15]; at 33.0 µM 65% | [15]; at 100.0 µM 65%
active: [3]; at 11.0 µM 86% | [3]; at 33.0 µM 92% | [3]; at 100.0 µM 94% | [6]; at 3.7 µM 74% | [6]; at 11.0 µM 83% | [6]; at 33.0 µM 76% | [6]; at 100.0 µM 74% | [7]; [18] 78% | [9]; [18] 81% | [10]; [18] 84% | [10]; at 50.0 µM 71% | [13]; at 11.0 µM 72% | [13]; at 33.0 µM 72% | [13]; at 100.0 µM 70% | [14]; [18] 86%

COc1cc(/C=C2\CCc3ccccc3C2=O)cc(OC)c1OC
inactive: [1]; at 1.2 µM 3% | [1]; at 3.7 µM -3% | [1]; at 11.0 µM 3% | [1]; at 33.0 µM 18% | [2]; at 1.2 µM 9% | [2]; at 3.7 µM 3% | [2]; at 11.0 µM -2% | [2]; at 33.0 µM 11% | [4]; at 1.2 µM -9% | [4]; at 3.7 µM -14% | [4]; at 11.0 µM -45% | [4]; at 33.0 µM 6% | [16]; at 1.2 µM 6% | [16]; at 3.7 µM -3% | [16]; [17] 15% | [16]; at 11.0 µM -17% | [16]; at 33.0 µM 26% | [16]; [18] 6% | [16]; at 50.0 µM 44.1% | [5]; at 1.2 µM -17% | [5]; at 3.7 µM 10% | [5]; [17] -11% | [5]; at 11.0 µM 1% | [5]; at 33.0 µM 22% | [5]; [18] 14% | [5]; at 50.0 µM 25.6% | [6]; at 1.2 µM -10% | [6]; at 3.7 µM -25% | [6]; at 11.0 µM -44% | [6]; at 33.0 µM -28% | [6]; at 100.0 µM 48% | [7]; [17] 5% | [7]; [18] 33% | [7]; at 50.0 µM 56.8% | [8]; at 1.2 µM 13% | [8]; at 3.7 µM -2% | [8]; at 11.0 µM 2% | [8]; at 33.0 µM 15% | [9]; [17] 2% | [9]; [18] 24% | [9]; at 50.0 µM 39.8% | [10]; at 1.2 µM -29% | [10]; at 3.7 µM -13% | [10]; [17] -3% | [10]; at 11.0 µM 32% | [11]; at 1.2 µM 2% | [11]; at 3.7 µM 0% | [11]; at 11.0 µM -10% | [11]; at 33.0 µM 13% | [12]; at 1.2 µM -3% | [12]; at 3.7 µM -7% | [12]; at 11.0 µM -11% | [12]; at 33.0 µM 21% | [13]; at 1.2 µM 16% | [13]; at 3.7 µM 17% | [13]; at 11.0 µM 24% | [13]; at 33.0 µM 61% | [14]; [17] -15% | [14]; [18] 0% | [14]; at 50.0 µM 33.5% | [15]; at 1.2 µM 5% | [15]; at 3.7 µM 8% | [15]; at 11.0 µM 7% | [15]; at 33.0 µM 35%
active: [1]; at 100.0 µM 70% | [2]; at 100.0 µM 76% | [4]; at 100.0 µM 73% | [16]; at 100.0 µM 72% | [5]; at 100.0 µM 73% | [8]; at 100.0 µM 74% | [10]; at 33.0 µM 76% | [10]; [18] 86% | [10]; at 50.0 µM 74.3% | [10]; at 100.0 µM 85% | [11]; at 100.0 µM 79% | [12]; at 100.0 µM 75% | [13]; at 100.0 µM 86% | [15]; at 100.0 µM 73%

O=C1c2ccccc2C(=O)c2c(NC3CCCCC3)ccc(Nc3ccc(S(=O)(=O)O)cc3)c21
active: [3]; at 33.0 µM 80% | [4]; at 33.0 µM 81% | [16]; at 50.0 µM 79.2% | [5]; at 50.0 µM 77% | [7]; [18] 85% | [7]; at 50.0 µM 77.2% | [10]; at 50.0 µM 70.3% | [11]; at 33.0 µM 80%
inactive: [1]; at 1.2 µM -5% | [1]; at 3.7 µM -5% | [1]; at 11.0 µM -5% | [1]; at 33.0 µM 37% | [1]; at 100.0 µM 49% | [2]; at 1.2 µM -1% | [2]; at 3.7 µM -5% | [2]; at 11.0 µM -7% | [2]; at 33.0 µM 10% | [2]; at 100.0 µM 33% | [3]; at 1.2 µM -2% | [3]; at 3.7 µM 5% | [3]; at 11.0 µM 56% | [3]; at 100.0 µM 63% | [4]; at 1.2 µM -2% | [4]; at 3.7 µM -1% | [4]; at 11.0 µM -2% | [4]; at 100.0 µM 68% | [16]; at 1.2 µM 0% | [16]; at 3.7 µM -2% | [16]; [17] 8% | [16]; at 11.0 µM 9% | [16]; at 33.0 µM 27% | [16]; [18] 62% | [16]; at 100.0 µM 44% | [5]; at 1.2 µM 1% | [5]; at 3.7 µM -5% | [5]; [17] -14% | [5]; at 11.0 µM -5% | [5]; at 33.0 µM 14% | [5]; [18] 59% | [5]; at 100.0 µM 48% | [7]; [17] -13% | [8]; at 1.2 µM -5% | [8]; at 3.7 µM 4% | [8]; at 11.0 µM -5% | [8]; at 33.0 µM 1% | [8]; at 100.0 µM 18% | [10]; at 1.2 µM -2% | [10]; at 3.7 µM -4% | [10]; [17] 6% | [10]; at 11.0 µM 5% | [10]; at 33.0 µM 36% | [10]; [18] 46% | [10]; at 100.0 µM 30% | [11]; at 1.2 µM -3% | [11]; at 3.7 µM -4% | [11]; at 11.0 µM 5% | [11]; at 100.0 µM 62% | [12]; at 1.2 µM -2% | [12]; at 3.7 µM -3% | [12]; at 11.0 µM 5%
